Data as given in PubChem BioAssay (Tox21).
Results filed as inconclusive are left out. Entries that show only a call come without a potency. The source holds several records for some structures; these can differ, active in one and inactive in another. Calls of active or inactive are those of the source. Calls follow the shape of the dose curve; as a rule, active = well fitted activation curve with a large enough effect in the signal ratio in the repeat runs (not every such curve was filed as active); inconclusive = weak or mixed curves, or effect the other way; inactive = no such curve, though single readings can be large or run the other way; the % refers to the signal ratio.

Target: Peroxisome proliferator-activated receptor gamma (Homo sapiens) (UniProt P37231)
Test: qHTS assay to identify small molecule agonists of the peroxisome proliferator-activated receptor gamma (PPARg) signaling pathway (AID 743094)
Conditions: HEK293H PPARg-UAS-bla, beta-lactamase FRET ratio, 17 h; series mostly up to 57 µM
Text: U.S. Tox21 Program National Center for Advancing Translational Sciences [NCATS] NIH Chemical Genomics Center [NCGC] U.S. Environmental Protection Agency [EPA] National Institutes of Environmental Health Sciences [NIEHS] National Toxicology Program [NTP] U.S. Food and Drug Administration [FDA] Tox21 Assay Overview: The peroxisome proliferator-activated receptors (PPARs) are lipid-activated transcription factors of the nuclear receptor superfamily with three distinct subtypes namely PPAR alpha, PPAR delta (also called PPAR beta) and PPAR gamma (PPARg). All these subtypes heterodimerize with Retinoid X receptor (RXR) and these heterodimers regulate transcription of various genes. PPAR-gamma receptor (glitazone receptor) is involved in the regulation of glucose and lipid metabolism. To identify the compounds that activate PPAR-gamma signaling, GeneBLAzer PPAR gamma UAS-bla HEK293H cell line (Invitrogen, Carlsbad, CA, USA) containing a beta-lactamase reporter gene under control of the control of an upstream activator sequence (UAS) stably integrated into HEK293H cells was used to screen Tox21 compound library.
Tox21 Assay Protocol Summary: PPARg-bla cells were dispensed at 3000 cells/6uL/well in 1536-well black wall/clear bottom plates using a Multidrop Combi (Thermo Fisher Scientific, Waltham, MA) dispenser. After the assay plates were incubated at 37C and 5% CO2 for 5 h, 23 nL of compounds dissolved in DMSO, positive controls or DMSO only was transferred to the assay plate by a Pintool station (Kalypsys, San Diego, CA). The assay plates were incubated at 37C for 17 h. After 1 uL of LiveBLAzerTM B/G FRET substrate was added using a Bioraptr Flying Reagent Dispenser (FRD) workstation (Beckman Coulter, Indianapolis, IN, USA), the plates were incubated at room temperature for 1 h, and fluorescence intensity was measured by an Envision plate reader (PerkinElmer, Shelton, CT).
Potency is read from the fitted curve at half-maximal effect.

Chain of Peroxisome proliferator-activated receptor gamma (Homo sapiens) (P37231 whole entry, looked up): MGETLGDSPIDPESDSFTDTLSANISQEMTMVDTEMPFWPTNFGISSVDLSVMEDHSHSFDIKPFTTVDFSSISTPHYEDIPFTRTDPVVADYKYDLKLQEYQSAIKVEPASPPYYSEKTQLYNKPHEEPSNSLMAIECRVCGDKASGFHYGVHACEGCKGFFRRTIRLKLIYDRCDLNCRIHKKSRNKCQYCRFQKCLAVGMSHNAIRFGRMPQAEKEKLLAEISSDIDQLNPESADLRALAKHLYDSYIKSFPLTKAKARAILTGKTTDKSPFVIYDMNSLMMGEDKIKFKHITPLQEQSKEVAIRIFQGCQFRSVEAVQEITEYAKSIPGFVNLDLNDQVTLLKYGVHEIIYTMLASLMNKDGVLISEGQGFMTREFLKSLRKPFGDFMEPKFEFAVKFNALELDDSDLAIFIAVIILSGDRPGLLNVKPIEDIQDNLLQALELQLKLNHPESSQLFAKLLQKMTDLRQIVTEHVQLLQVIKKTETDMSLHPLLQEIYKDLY

Row | Structure (SMILES) | Potency | activation
1 | CCCCCC(C)=O | inactive | 
2 | CC(C)=CCC/C(C)=C/C=O | inactive | 
3 | C[Si](C)(C)N[Si](C)(C)C | inactive | 
4 | N[C@@H](Cc1cc(I)c(Oc2ccc(O)c(I)c2)c(I)c1)C(=O)O | inactive | 
5 | Nc1cccc(N)n1 | inactive | 
6 | CC(=O)OCCC(C)C | inactive | 
7 | Cc1cc(CC(=O)O)n(C)c1C(=O)c1ccc(Cl)cc1 | inactive | 
8 | CCCCCCCCCCCCCC(=O)O | inactive | 
9 | CO[Si](CCCNCCN)(OC)OC | inactive | 
10 | OB(O)O | inactive | 
11 | COC(=O)CCCCC(=O)OC | inactive | 
12 | Cc1nnc(NS(=O)(=O)c2ccc(N)cc2)s1 | inactive | 
13 | C=C1C[C@]23C[C@@]1(O)CC[C@H]2[C@@]12C=C[C@H](O)[C@@](C)(C(=O)O1)[C@H]2[C@@H]3C(=O)O | inactive | 
14 | Nc1cccc(C(F)(F)F)c1 | inactive | 
15 | CC/C=C(\C(=O)N[C@@H]1C(=O)N2C(C(=O)OCOC(=O)C(C)(C)C)=C(COC(N)=O)CS[C@H]12)c1csc(N)n1 | inactive | 
16 | COc1c(Cl)ccc(Cl)c1C(=O)O | inactive | 
17 | Cc1ccc([N+](=O)[O-])cc1N | inactive | 
18 | CC(COCC(C)OC(=O)c1ccccc1)OC(=O)c1ccccc1 (stereo not given) | inactive | 
19 | CC(C=O)Cc1ccc(C(C)(C)C)cc1 (stereo not given) | inactive | 
20 | Cc1cc(C)cc(O)c1 | inactive | 

Row | Structure (SMILES) | Potency | activation
21 | COc1ccc(N)c(OC)c1 | inactive | 
22 | O=c1c(O)c(-c2ccc(O)c(O)c2)oc2cc(O)cc(O)c12 | inactive | 
23 | O=[N+]([O-])c1ccccc1C(F)(F)F | inactive | 
24 | CCCCCCCCCCCC(=O)N(C)CC(=O)O | 15 µM (active) | 0.467% [at 7.08 µM] (inactive)
25 | COC(=O)OC | inactive | 
26 | CC(=O)c1nccs1 | inactive | 
27 | O=[N+]([O-])c1cc(C(F)(F)F)ccc1Cl | inactive | 
28 | OC[C@H]1O[C@@H](Oc2ccc(O)cc2)[C@H](O)[C@@H](O)[C@@H]1O | inactive | 
29 | CCCCCCCCO | inactive | 
30 | c1cnc2c(c1)ccc1cccnc12 | inactive | 
31 | COc1ccc([C@@H]2CC(=O)c3c(O)cc(O[C@@H]4O[C@H](CO[C@@H]5O[C@@H](C)[C@H](O)[C@@H](O)[C@H]5O)[C@@H](O)[C@H](O)[C@H]4O)cc3O2)cc1OC | inactive | 
32 | CCCCC(=O)O | inactive | 
33 | Cc1ncc(CO)c(CO)c1O | inactive | 
34 | Cc1ccc(C)c(S(=O)(=O)O)c1 | inactive | 
35 | COc1ccc2cc3[n+](cc2c1OC)CCc1cc2c(cc1-3)OCO2 | inactive | 
36 | C=C(CC(=O)O)C(=O)O | inactive | 
37 | COCN(COC)c1nc(N(COC)COC)nc(N(COC)COC)n1 | inactive | 
38 | OC1CCCCC1 | inactive | 
39 | CCCOCC(C)O (stereo not given) | inactive | 
